Bioassay records (PubChem BioAssay)
Sampled rows, rich in hits. Any-hit rate of the full collection: about 9.5%.
Tau ThT inhib = blocks human tau fibril formation measured by thioflavin T. P10636. actives 2.1% (n = 270,000). Potency, µM (top dose mostly 57.4 µM), inactives show at the top dose activity, negative = inhibition, usual class: inhibitors. recombinant tau K18 P301L, heparin-induced fibrillization, ThT fluorescence; further: nearly all actives have a fitted effect of over 55% in size
Target sequence (P10636 561-689 P618L limits assumed): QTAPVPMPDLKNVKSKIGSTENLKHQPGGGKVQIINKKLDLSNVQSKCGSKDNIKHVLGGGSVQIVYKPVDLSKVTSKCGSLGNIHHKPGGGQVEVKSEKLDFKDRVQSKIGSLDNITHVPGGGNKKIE
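ThT emission at 510 nm, taken 1 hr after adding 30 uM dye, quantifies aggregates formed when 20 uM heparin acts on human tau K18 P301L for 6 hr at 37 C.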
HPGD block = inhibitors of human 15-hydroxyprostaglandin dehydrogenase (HPGD); P15428; purified HPGD, NADH fluorescence kinetic, PGE2 substrate; Potency, µM, without a hit: at the highest dose activity change, negative = inhibition, actives largely listed as inhibitors; actives 4.3% (n = 150,000); active means well fitted inhibition curve with a large enough effect, not every such curve was filed as active; inconclusive means small, poorly fitted or top-dose-only effect, or another doubt; inactive means no such curve, though single readings can be large or run the other way
Target sequence (P15428 whole entry, looked up): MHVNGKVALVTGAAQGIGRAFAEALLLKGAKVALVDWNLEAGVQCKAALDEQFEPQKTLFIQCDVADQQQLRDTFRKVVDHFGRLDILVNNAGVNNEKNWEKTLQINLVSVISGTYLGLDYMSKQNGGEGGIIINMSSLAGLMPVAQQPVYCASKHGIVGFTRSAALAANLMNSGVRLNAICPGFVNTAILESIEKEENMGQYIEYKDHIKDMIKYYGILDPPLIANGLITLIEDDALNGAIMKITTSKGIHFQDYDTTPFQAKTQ
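NADH formation kinetics: reaction with 30 uM PGE2 and 1 mM NAD+ (final), 20 nM enzyme, Tris-HCl pH 8 with Tween 20, after 15 min compound preincubation at room temperature. Fluorescence change, last versus first of five reads.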
Tau fibril FP = blocks human tau fibril formation measured by polarization; K18 P301L tau heparin fibrillization, Alexa594 FP, 6 h; Potency, µM (highest dose often 57.7 µM), for the others: at the top dose activity, negative = inhibition, actives largely listed as inhibitors; actives 0.39% (n = 280,000); further: nearly all actives have a fitted effect of over 55% in size
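Compound effects on tau fibrillization are measured by Alexa 594 fluorescence polarization (ex 555, em 632 nm). K18 P301L tau is used at 15 uM with 0.24 uM labeled tracer, and 20 uM heparin induces aggregation over 6 hr at 37 C.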
Tau fluor counter = counter-screen for tau fibril formation inhibitors. tau K18 P301L (four-repeat tau fragment) Alexa594 fluorescence, heparin fibrillization. Potency, µM (top dose mostly 57.7 µM), inactives show at the top dose activity change, negative = decrease. actives 0.93% (n = 280,000). AID 1463; further: nearly all actives have a fitted effect of over 55% in size
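Human K18 P301L tau (15 uM unlabeled plus 0.24 uM Alexa 594-labeled, final) in 100 mM sodium acetate pH 7 was mixed with compound and 20 uM heparin and incubated 6 hr at 37 C.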
NPSR antag = neuropeptide S receptor (human) antagonism, cAMP; Q6W5P4; CHO-NPSR cells, cAMP TR-FRET, antagonist mode; AID 1461; actives 1% (n = 220,000); Potency, µM (highest dose often 38.3 µM), for the others: at the top dose activity change, negative = inhibition, most hits filed as inhibitors; further: nearly all actives have a fitted effect of over 50% in size
ALDH1A1 block = inhibitors of human aldehyde dehydrogenase 1A1. P00352. Purified ALDH1A1, NADH fluorescence, propionaldehyde substrate. Potency, µM (series often up to 75.3 µM), inactives show top-dose activity, negative = inhibition, most hits filed as inhibitors. actives 7.3% (n = 220,000); active means well fitted inhibition curve with a large enough effect, not every such curve was filed as active; inconclusive means small, poorly fitted or top-dose-only effect, or another doubt; inactive means no such curve, though single readings can be large or run the other way;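 further: plate controls were no enzyme wells and a reference inhibitor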
Numbers without * were called inactive; u = inconclusive; x = not tested or not shown; [ ] = dose if it differs, or a comment. Unless noted, the call rests on the fitted dose curve; in most records, active means well fitted curve in the direction sought with a large enough effect; inconclusive means small, poorly fitted or top-dose-only effect, or another doubt; inactive means no such curve, though single readings can be large; an effect the other way counts as inactive or inconclusive. Unless noted, on the % scale 0 is the no-effect control and ±100 the full control effect; potency means the concentration at half of the fitted maximal effect.

SMILES	Tau ThT inhib	HPGD block	Tau fibril FP	Tau fluor counter	NPSR antag	ALDH1A1 block
COc1ccc(C(=O)NCCCN2CCCC2=O)cc1	2%	-12%	0%	0%	-11%[46.1 µM]	-1%
CCOC(=O)N1CCN(S(=O)(=O)c2cc(C)c(C)cc2C)CC1	-15%	-12%	-3%	-8%	-8%[46.1 µM]	-8%
CN1Cc2c(N3CCOCC3)nc3sc(C#N)c(N)c3c2CC1(C)C	-13%	x	9%	1%	18%	x
O=C(C[n+]1cc(Br)cc(Br)c1)c1cccc([N+](=O)[O-])c1	2%	x	-9%	0%	7%	4µM*
Cc1ccc(O)c(N)c1	x	-9%	x	x	x	u
CC(=O)c1c(C)oc2ccc(N(C(=O)Oc3ccccc3)S(=O)(=O)c3ccc(Br)cc3)cc12	1%	x	3%	-6%	x	x
O=C1C2=CC[C@H]3C(=O)N(Cc4ccc5c(c4)OCO5)C(=O)[C@@H]3[C@@H]2[C@H](O)[C@@H]2O[C@H]12	u	x	u	-23%[11.6 µM]	x	3%[13.5 µM]
O=C(C1CCCCC1)N1CCN(c2ccnc3cc(Cl)ccc23)CC1	x	x	11%	-7%	-49%	x
O=C(NCCc1c[nH]c2ccccc12)C1CCC(Cn2c(=S)[nH]c3ccccc3c2=O)CC1 (centres undefined)	u	-13%	0%	4µM*[quencher]	-25%[46.1 µM]	8%
Cc1nn(CC(O)CN2c3ccccc3Sc3ccccc32)c(C)c1Br (centres undefined)	u	-9%	u	u	6.3µM*	7%
COc1cc2c(cc1OC)CN(C(=S)Nc1ccc(Cl)cc1)CC2	6%	x	2%	0%	-39%	x
Cc1cccc(C)c1NC(=O)CCCn1c(=O)c2cccn2c2ccccc21	u	x	-5%	u	x	x
COC(=O)CSC1=C(C#N)C(=O)NC(c2ccccc2)S1 (centres undefined)	-13%	-22%	-7%	-7%	u	24µM*
O=C(CNC(=O)c1ccc(Oc2ccccc2)cc1)OCc1ccc(Br)cc1	-7%	-9%	-4%	-12%	-3%	1%
O=C(C[n+]1cnn(CC(=O)c2ccc(Cl)cc2Cl)c1)c1ccc([N+](=O)[O-])cc1	u	0%	4%	-24%	25%	20µM*
COc1ccc(OC(C)C(=O)N2CCc3ccccc3C2)cc1 (centres undefined)	-13%	25µM*	9%	-3%	-10%[46.1 µM]	-7%
CCCCC1=CC2=C(c3ccco3)C(=O)C(C)(OC(=O)c3ccc(OC)cc3)C(=O)C2=CN1Cc1ccc2c(c1)OCO2 (centres undefined)	u	-8%	-11%[11.6 µM]	-5%[11.6 µM]	-15%	3.5µM*
N#CC1=C(N)NC(SCC(=O)Nc2ccccc2)=C(C#N)C12CCCCC2	-6%	-26%	-3%	-30%	-9%[46.1 µM]	25µM*
COc1ccc(/C=C/C(=O)Nc2ccc3nc(N4CCC(C)CC4)cc(C)c3c2)cc1OC	3.5µM*	x	13%	3.5µM*[quencher]	x	x
C=CCOc1c(Br)cc(CNn2nnnc2N)cc1OCC	-15%	-1%	5%	-8%	-3%[46.1 µM]	7%
Cc1nc(SCC(=O)OCc2ccccc2)c(C#N)c(-c2ccccc2)c1C(=O)Nc1ccccc1	-13%	-14%	6%	-29%	-11%[46.1 µM]	20µM*
O=C1C2C3C=CC(CO)(O3)C2C(=O)N1c1ccc(-c2ccccc2)cc1 (centres undefined)	-15%	1.4µM*	3%	16%	-14%[46.1 µM]	0.13µM*
CC(C)c1ccc(C(=O)CSc2ncn[nH]2)cc1	-24%	32µM*	-10%	-9%	-8%[46.1 µM]	u
CCOC(=O)c1ccc(NC(=O)CSc2nc3c(c(=O)n2-c2ccccc2OC)SCC3)cc1	-4%	-12%	-3%	-15%	-13%[46.1 µM]	-13%
COCCOc1nc2c(c(=O)n(C)c(=O)n2C)n1Cc1cccc(OC)c1	1%	-2%	-2%	-4%	-5%[46.1 µM]	u
COC(=O)c1cc(=O)nc2sc3cc(OC)ccc3n12	-12%	-9%	2%	-1%	5%[46.1 µM]	16µM*
Nc1ccc2nc(-c3ccccc3)[nH]c2c1	u	u	-2%	-25%	-23%[46.1 µM]	u
